Screening data from PubChem.
Sampled rows, rich in hits. Any-hit rate of the full collection: about 19%.
ASM inhibitor = blocks human secretory acid sphingomyelinase; placental ASM, HMU-PC fluorogenic substrate, 60 min; Potency, µM (series often up to 57.5 µM), without a hit: top-dose activity change, negative = inhibition, usual class: inhibitors; AID 504937; hit rate 0.006% among 340,000; also: potency is read from the fitted curve at half-maximal effect
Target sequence (P17405 47-631 limits assumed): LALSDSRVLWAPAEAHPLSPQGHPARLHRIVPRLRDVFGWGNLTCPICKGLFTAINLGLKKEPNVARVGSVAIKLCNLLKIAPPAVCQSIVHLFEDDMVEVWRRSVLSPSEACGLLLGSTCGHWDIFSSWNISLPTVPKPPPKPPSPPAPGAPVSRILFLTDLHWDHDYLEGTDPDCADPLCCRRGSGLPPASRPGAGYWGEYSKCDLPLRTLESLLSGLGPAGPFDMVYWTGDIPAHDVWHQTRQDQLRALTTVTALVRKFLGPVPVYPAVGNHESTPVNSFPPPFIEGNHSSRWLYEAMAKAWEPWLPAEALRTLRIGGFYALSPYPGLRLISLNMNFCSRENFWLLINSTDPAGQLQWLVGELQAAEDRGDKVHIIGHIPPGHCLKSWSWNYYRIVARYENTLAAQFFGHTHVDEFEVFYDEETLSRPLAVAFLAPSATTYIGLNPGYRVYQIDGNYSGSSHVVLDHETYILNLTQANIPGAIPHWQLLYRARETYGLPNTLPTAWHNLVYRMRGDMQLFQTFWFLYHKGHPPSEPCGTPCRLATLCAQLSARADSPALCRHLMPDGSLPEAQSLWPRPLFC
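qHTS format. ASM enzyme prepared from human placenta hydrolyses the fluorogenic substrate HMU-PC0 (9 uM final) over 60 min at 37 °C after a 10 min compound preincubation.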
TGFb inhibitor = blocks TGF-b signaling. HepG2 CAGA-GFP TGF-b/SMAD3 reporter, GFP fluorescence, 18 h; TGF-beta stimulated, 500 pg/mL final. Potency, µM (doses to about 46.1 µM), for inactives: at the top dose activity, negative = inhibition, usual class: inhibitors. hit rate 1.2% among 410,000; also: potency is read from the fitted curve at half-maximal effect; % is scaled to controls: 0 for no effect and ±100 for the full control effect; nearly all actives have a fitted effect of over 65% in size
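Inhibition of TGF-beta-driven CAGA-GFP reporter expression in HEPG2 cells is measured by cellular GFP fluorescence after 18 h stimulation with 500 pg/mL recombinant TGF-beta in 1% FBS medium at 37 degrees C.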
DT40 TDP1 CPT = growth inhibition of DT40 Tdp1-/-;hTDP1 cells with camptothecin (screen for TDP1 inhibitors); chicken DT40 Tdp1-/-;hTDP1 cells + 20 nM CPT, ATP luminescence, 48 h; Potency, µM (doses to about 46.2 µM), for the others: top-dose activity change, negative = growth inhibition, most hits filed as inhibitors; hit rate 12% among 420,000; AID 686979; also: potency is read from the fitted curve at half-maximal effect; % is scaled to controls: 0 for no effect and ±100 for the full control effect; nearly all actives have a fitted effect of over 55% in size
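Chicken DT40 Tdp1-/- cells stably complemented with human TDP1 were seeded at 400 cells/well in medium containing 20 nM camptothecin, exposed to pin-transferred compounds, and grown at 37 °C for at least 48 hr. Viability was read as ATP luminescence.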
HepG2 viability = counter-screen for TGF-b inhibitors: cytotoxicity in HepG2 cells. HepG2 CAGA-GFP viability, ATP luminescence, 18 h. Potency, µM (highest dose often 46.1 µM), for the others: top-dose activity change, negative = cytotoxicity, hits mostly cytotoxic. hit rate 0.76% among 410,000; also: potency is read from the fitted curve at half-maximal effect
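CellTiter-Glo luminescence gave cytotoxicity after 18 hours at 37 degrees C. The cells were HepG2 CAGA-GFP in 1% FBS DMEM, stimulated with 500 pg/mL TGF-beta after compound addition. %Activity was normalised to no-cell wells (complete cell-killing) and DMSO (no toxicity), and curves were fitted and classified.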
IL1B secr inh = inhibitors of inflammasome signaling (IL-1 beta secretion) | THP-1 LPS/ATP IL-1B secretion, AlphaLISA, 16 h; stronger effect = lower value | activity change, % at 57.5 µM | hit rate 4.7% among 360,000 | AID 743279; in the data active = activity change below about -50%; inconclusive = mostly about -30% to -49%; also: % is scaled to controls: 0 for no effect and ±100 for the full control effect
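Secreted IL-1B measured by AlphaLISA bead assay after 16 h compound exposure of THP-1 cells; compounds (final up to 57.5 uM) added 1 h before LPS (250 ng/mL) and ATP (1.25 mM) stimulation; lower signal means less secretion.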
DT40 TDP1 no CPT = qHTS for Inhibitors of human tyrosyl-DNA phosphodiesterase 1 (TDP1): qHTS in cells in absence of CPT | DT40 Tdp1-/- hTDP1 cells, no CPT, ATP luminescence, 48 h | Potency, µM (series often up to 46.2 µM), for inactives: at the top dose activity change, negative = growth inhibition, actives largely listed as inhibitors | hit rate 15% among 420,000; also: potency is read from the fitted curve at half-maximal effect; % is scaled to controls: 0 for no effect and ±100 for the full control effect; nearly all actives have a fitted effect of over 55% in size
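Growth kinetics read by CellTiter-Glo luminescence after ≥48 hr at 37 °C. Cells: DT40 Tdp1-/- stably carrying human TDP1, 400 per well, compound exposure in the absence of CPT (DMSO vehicle).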
Numbers without * were called inactive; ? = inconclusive; · = no result given; [ ] = another dose, or the depositor's remark. Unless noted, calls follow the shape of the dose curve; as a rule, active = well fitted curve in the direction sought with a large enough effect; inconclusive = small, poorly fitted or top-dose-only effect, or another doubt; inactive = no such curve, though single readings can be large; an effect the other way counts as inactive or inconclusive.

SMILES	ASM inhibitor	TGFb inhibitor	DT40 TDP1 CPT	HepG2 viability	IL1B secr inh	DT40 TDP1 no CPT
O=C(O)c1ccc(CN2C(=O)CSC2=S)cc1	2.7%	-2.5%	18.4µM*	-16.4%	-20.2	18.4µM*
CCOC(=O)c1ccc(NC(=O)c2cc(S(=O)(=O)N3CCOCC3)ccc2O)cc1	1.4%	?	?	-29.4%	32.3	20.6µM*
COc1ccc(N(CCOc2ccccc2)S(=O)(=O)c2ccccc2)cc1	-1.0%	-0.9%	?	-42.7%	-4.9	16.4µM*
CC(C)N(CC(=O)Nc1ccc(Cl)cc1C(F)(F)F)C(=O)CCl	-2.1%	?	20.6µM*	-40.7%	-115.5*	6.51µM*
COc1ccc2[nH]c3c(c2c1)CC(C)NC3=O (stereo not drawn)	7.7%	5.4%	?	0.6%	?	7.31µM*
CCN1CCN(C(=S)Nc2ccc3nc4n(c(=O)c3c2)CCCCC4)CC1	3.2%	-2.3%	-10.1%	1.4%	-0.3	3.0%
CC(C)OCCCNC(=O)c1ccc2c(c1)N(Cc1c(F)cccc1Cl)C(=O)c1ccccc1S2	·	?	23.1µM*	-12.4%	·	25.9µM*
CC(C)c1nc2oc3c(N(C)CCO)ncnc3c2c2c1CCC2	-3.9%	3.0%	?	0.8%	-12.8	?
Cc1cc(C)nc(NC(=O)c2cc([N+](=O)[O-])cc([N+](=O)[O-])c2)n1	4.9%	?	-5.5%	-47.6%	25.5	?
CC(=O)NCCNc1nc2cc(-c3cc(F)ccc3C)sc2c(=O)n1C	·	-7.4%	?	-0.1%	25.4	-27.6%
Cc1cc(C)nc(NC(=O)c2ccccc2O)n1	-0.5%	0.6%	8.8%	-28.6%	34.4	-5.0%
COc1ccc(N(C)S(=O)(=O)c2cccc(C(=O)Nc3ccc4c(c3)OCCO4)c2)cc1	-2.8%	-1.0%	16.4µM*	-9.8%	-14.4	14.6µM*
CN1CCC(N(C)C(=O)c2cc(-c3ccc(F)cc3)nc3ccccc23)CC1	32.3%	27.4%	?	-15.8%	-67.8*	?
CCOc1cc(/C=N/N=C(\N)c2nonc2N)cc(Br)c1OCc1cccc2ccccc12	-3.5%	?	23.1µM*	11.2µM*	3.2	13µM*
COc1cccc(C2=CC(c3ccccc3)n3nnnc3N2)c1 (stereo not drawn)	31.1%	6.9%	5.8µM*	-31.2%	7.3	3.66µM*
O=C(Nc1cccc(Cl)c1)C1C2C=CC3(O2)C1C(=O)N(CCCN1CCCCC1)C3C(=O)NC1CCCCC1 (stereo not drawn)	-1.4%	8.7%	14.5%	6.5%	4.7	7.1%
Cn1ncc(S(=O)(=O)Cc2ccccc2)c(Cl)c1=O	3.4%	8.0%	1.46µM*	-24.6%	·	3.26µM*
Cc1cc2c(c(=O)n1CCN(C)C)C(c1ccncc1)C(C#N)=C(N)O2 (stereo not drawn)	5.5%	11.3%	2.1%	-19.9%	21.0	-8.1%
CCOC(=O)c1c(C)oc2nc(C)nc(NCCCN3CCN(c4cccc(C)c4)C(C)C3)c12 (stereo not drawn)	·	7.5%	?	-29.2%	·	?
CC1CC2(C)Oc3ccccc3CC2C(C)C1CNCCCN(C)C (stereo not drawn)	2.5%	?	4.11µM*	12.6µM*	?	1.16µM*
COc1ccccc1C(=O)N1CCN(C(=O)[C@H]2O[C@@H](n3cnc4c(N)ncnc43)[C@H](O)[C@@H]2O)CC1	·	?	-12.2%	3.3%	0.0	-2.5%
Cn1c(C(=O)NCCCN2CCc3ccccc3C2)cc2c(=O)n(C)c3ccccc3c21	7.6%	20.6%	?	-6.8%	-53.2*	?
Cc1cc(C)cc(OCC(=O)OCC(=O)NC2CCCCCC2)c1	2.7%	-1.1%	-21.1%	3.0%	0.0	13.9%
